This passage reports IC50 results from US20060069055, “Delivery of polynucleotides” (published 2006).

The assay deals with NF-kB p65/p50 heterodimer (Homo sapiens, UniProt Q04206;P19838 Q04206:1-551,P19838:1-433). Put plainly: EMSA. Conditions: protein: extract; tags: nuclear extract of LPS-stimulated THP-1 cells; dsDNA, one strand shown. An excerpt: The EMSA assay was employed to characterize oligonucleotide decoys for the NF-κB transcription factor. […] Using the above modified oligonucleotides to compete for binding for the above-mentioned NF-κB family members, it was possible to compare the binding affinity of these oligonucleotides against the high affinity radiolabeled probe and each other. This assay has also enabled the design of a decoy which selectively binds particular members of the NF-κB family. By using increasing concentrations of various oligonucleotides, it was observed that, by deleting or changing targeted residues in the binding site, it was possible to specifically decrease the binding of the decoy molecule to p50/p50 homodimers, while retaining the affinity for p65/p50 and cRel/p50 heterodimers.
NF-kB p65/p50 heterodimer, sequence (Q04206 whole entry, chain 1 of 2): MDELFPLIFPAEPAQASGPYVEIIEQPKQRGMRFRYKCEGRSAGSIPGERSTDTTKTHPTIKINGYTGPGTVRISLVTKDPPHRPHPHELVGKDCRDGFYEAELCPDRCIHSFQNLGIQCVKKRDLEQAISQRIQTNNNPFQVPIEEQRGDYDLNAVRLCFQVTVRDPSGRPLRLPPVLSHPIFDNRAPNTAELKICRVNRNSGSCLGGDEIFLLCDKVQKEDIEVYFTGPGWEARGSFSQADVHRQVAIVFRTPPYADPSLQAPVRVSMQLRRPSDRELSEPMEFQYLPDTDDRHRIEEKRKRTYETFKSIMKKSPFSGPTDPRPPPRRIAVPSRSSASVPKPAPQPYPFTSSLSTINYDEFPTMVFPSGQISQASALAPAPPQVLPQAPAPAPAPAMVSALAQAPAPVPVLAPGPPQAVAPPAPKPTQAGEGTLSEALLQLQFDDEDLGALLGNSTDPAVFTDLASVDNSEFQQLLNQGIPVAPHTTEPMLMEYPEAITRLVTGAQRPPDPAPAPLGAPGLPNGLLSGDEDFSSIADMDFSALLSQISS
NF-kB p65/p50 heterodimer, sequence (P19838 1-433, chain 2 of 2): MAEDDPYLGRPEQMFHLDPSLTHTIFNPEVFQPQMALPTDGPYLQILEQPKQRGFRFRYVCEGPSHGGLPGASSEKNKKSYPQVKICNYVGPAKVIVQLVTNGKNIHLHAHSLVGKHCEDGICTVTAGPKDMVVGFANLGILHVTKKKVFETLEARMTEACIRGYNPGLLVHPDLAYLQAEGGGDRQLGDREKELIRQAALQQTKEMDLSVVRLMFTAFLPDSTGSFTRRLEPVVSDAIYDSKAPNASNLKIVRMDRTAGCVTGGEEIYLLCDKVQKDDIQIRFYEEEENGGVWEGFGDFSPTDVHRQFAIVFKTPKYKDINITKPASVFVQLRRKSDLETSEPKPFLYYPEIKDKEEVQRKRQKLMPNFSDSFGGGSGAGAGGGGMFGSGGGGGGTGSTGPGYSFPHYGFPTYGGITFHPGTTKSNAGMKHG
The NF-κB gel shift assays (EMSA) were performed as follows. A double-stranded oligonucleotide containing a consensus NF-κB binding site (5′ […].GGC 3′) (SEQ ID NO: 26) was end-labeled with γ³²P-ATP using T4 Polynucleotide Kinase (Promega). One microgram of a nuclear extract prepared from LPS stimulated THP-1 cells (human monocyte cell line) was incubated with 35 fmol of radiolabeled probe in the presence or absence of competing unlabeled NF-κB double-stranded oligonucleotides (dsODN) or scrambled dsODN. The incubations were carried out at room temperature for 30 minutes in a 20 μl reaction volume composed of 10 mM Tris-HCl pH 8, 100 mM KCL, 5mM MgC12, 2mM DTT, 10% Glycerol, 0.1% NP-40, 0.025% BSA and 1 μg Poly-dIdC. The reactions were loaded onto a 6% polyacrylamide gel, subjected to electrophoresis and dried. The dried gels were imaged and quantitated using a Typhoon 8600 Phosphorlmager (Amersham) and ImageQuant software. The identity of the NF-κB proteins contained in complexes bound to the radiolabeled oligonucleotide probe were identified by pre-incubating the reactions for 5 minutes with individual antibodies specific for each member of the NF-κB family prior to the addition of the radiolabeled probe.
On the technique in general: In EMSA bound probe runs differently from free probe, usually more slowly.
On to TCGGATTTCCTC, for which the IC50 was found to be 74 fold molar excess.
The result for TTGAGGACTTTCCAGGCTC reads 87 fold molar excess; that for ATGGACTTTCCGT, 72.5 fold molar excess; that for AGTTGAGGATTTCCCAGGC, 54 fold molar excess.
On to TTGAGGACTTTCCAGGC, for which the IC50 is 87 fold molar excess.
As for AGTTGAGGATTTCCAGGC, the figure is 73 fold molar excess.
As for TGAGGACTTTCCAGGCTC, the figure is 92 fold molar excess; as for TCGGACTTTCCTC, 81 fold molar excess; as for TGAGGACTTTCCAGGC, 93 fold molar excess.
